Inconclusive results are not listed. Active and inactive are the calls of the source. Calls come from the whole dose curve; as a rule, active = well fitted inhibition curve with a large enough effect in the repeat runs; inconclusive = weak or mixed curves; inactive = no such curve, though single readings can be large or run the other way.
What follows are molecules tested against Cytochrome P450 2C9 (Homo sapiens) (UniProt P11712) (assay: Cytochrome P450 family 2 subfamily C member 9 (CYP2C9) small molecule antagonists: luciferase biochemical (cell-free) qHTS assay (AID 1645842; note: nearly all actives have a fitted effect of over 55% in size)). Conditions: P450-Glo CYP2C9 enzyme assay, luciferin luminescence; series mostly up to 57.4 µM.
Cytochrome P450 2C9 (Homo sapiens), sequence (P11712 whole entry, looked up): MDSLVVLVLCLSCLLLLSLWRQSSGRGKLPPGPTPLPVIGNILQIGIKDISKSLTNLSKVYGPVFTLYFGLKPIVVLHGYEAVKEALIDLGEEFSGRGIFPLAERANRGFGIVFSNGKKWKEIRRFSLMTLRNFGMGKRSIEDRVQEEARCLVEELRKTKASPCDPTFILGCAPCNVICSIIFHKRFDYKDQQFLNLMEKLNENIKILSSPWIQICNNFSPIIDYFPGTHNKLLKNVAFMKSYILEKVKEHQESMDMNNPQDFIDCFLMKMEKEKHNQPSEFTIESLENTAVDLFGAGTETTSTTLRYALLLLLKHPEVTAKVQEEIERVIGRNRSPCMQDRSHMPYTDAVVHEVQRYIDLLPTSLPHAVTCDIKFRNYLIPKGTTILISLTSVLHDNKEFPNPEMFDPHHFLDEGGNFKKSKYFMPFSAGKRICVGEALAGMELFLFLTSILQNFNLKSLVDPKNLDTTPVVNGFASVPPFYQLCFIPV
How it was run: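 P450-Glo CYP2C9 system: proluciferin substrate with enzyme in mix containing 0.4% BSA, 10 min at room temperature, then NADPH regeneration solution added and incubated 1 h at 37C. Detection reagent stopped reaction; luminescence read after 20 min as RLU.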
COc1ccc(Cl)cc1NC(=O)CN1C(=O)CSc2ccc(S(=O)(=O)N3CCCC3)cc21 was tested, and the Potency was 0.756 µM (active). For O=C(CC1N=C2c3ccccc3N=C(SCc3ccc(F)cc3)N2C1=O)NC1CCCCC1 (centres undefined), the Potency was 2.68 µM (active). Cc1ccnc(NC(c2ccccc2F)c2ccc3cccnc3c2O)c1 (centres undefined) was tested, and the Potency was 23.9 µM (active). For COC(=O)c1c(SCC(=O)Nc2ccccc2C(F)(F)F)[nH]c2ccc(Cl)cc2c1=O, the Potency was 1.9 µM (active). In the case of CCOc1ccc2nc(N3CCC(C(=O)Nc4ccccc4CC)CC3)sc2c1, the Potency is reported as 6.01 µM (active). In the case of CCOC(=O)c1nnc(NC(=O)C2=C(C)NC(Nc3nc4ccccc4o3)=NC2c2ccccc2Cl)s1 (centres undefined), the Potency is reported as 16.9 µM (active). COC(=O)c1ccc(C2C=C(c3ccc(Cl)cc3)Nc3nc4ccccc4n32)cc1 (centres undefined) was tested, and the Potency was 2.68 µM (active). With Oc1c(C(c2ccc(Cl)cc2Cl)N2CCN(Cc3ccccc3)CC2)sc2nc(-c3ccco3)nn12 (centres undefined) the Potency was 6.01 µM (active). CC1(C#N)CCN(c2c(C(=O)N3CCC(C(=O)C4CC4)CC3)cnc3cc(F)c(F)cc23)CC1 was tested, and the Potency was 9.52 µM (active). For CC(=O)c1ccc(N2CCN(c3ncnc4c3cnn4C)CC2)cc1, the Potency was “inactive”. In the case of COc1ccc(-c2cn3cccnc3n2)cc1NC(=O)COc1ccccc1, the Potency is reported as 4.77 µM (active). With CC(=O)c1ccc(NC(=O)Cn2cc(S(=O)(=O)Cc3ccccc3Cl)c3ccccc32)cc1 the Potency was 1.69 µM (active). CC1=C(C(=O)Nc2cc(C(=O)O)ccn2)C(c2ccc(F)cc2Cl)N=C(Nc2nc3ccc(F)cc3o2)N1 (centres undefined) was tested, and the Potency was 23.9 µM (active). With COc1ccc(Cn2c(CCC(=O)Nc3cc(C)cc(C)c3)nc3cccnc32)cc1 the Potency was 6.74 µM (active). For O=C(CSc1nc2ccccc2n1Cc1cccc(F)c1)N1CCN(c2ccc(F)cc2)CC1, the Potency was 3.38 µM (active). With O=C(CSc1nc(-c2ccc(F)cc2)[nH]c1-c1ccc(F)cc1)Nc1ccc2c(c1)OCO2 the Potency was 0.849 µM (active). CCOCCCNC(=O)C(=O)Nc1c2c(nn1-c1ccc(OC)cc1)CSC2 was tested, and the Potency was 10.7 µM (active). In the case of Cc1ccc(C2=CC(c3ccccc3C)n3c(nc4ccccc43)N2)cc1 (centres undefined), the Potency is reported as 3.38 µM (active). With CCOc1ccc(C(=O)NCCS(=O)(=O)N2CCN(c3ccccc3F)CC2)cc1OCC the Potency was 2.13 µM (active). In the case of OC[C@@H](O)C(O)[C@@H](O)CO (some centres undefined), the Potency is reported as “inactive”. For CCc1nnc(NC(=O)CSc2nc3c([nH]c4ccccc43)c(=O)n2-c2ccc(OC)cc2)s1, the Potency was 4.25 µM (active). CCCCn1cnc2cc(NCc3ccccc3Cl)ccc21 was tested, and the Potency was 2.13 µM (active). With COc1ccc(Cn2c(SCC(=O)N3CCN(c4ccc(F)cc4)CC3)nc3ccccc32)cc1 the Potency was 1.69 µM (active). In the case of Oc1c(C(Nc2ccccn2)c2ccccc2F)ccc2cccnc12 (centres undefined), the Potency is reported as 19 µM (active). For CCOCCCNC(=O)CCC(=O)NNc1nc2ccccc2c2nc(-c3ccccc3)nn12, the Potency was 3.38 µM (active). CCC(Sc1nc2nccnc2c(=O)n1Cc1ccc(C)cc1)C(=O)NC1CCCCC1 (centres undefined) was tested, and the Potency was 9.52 µM (active). For Cc1cccc(NC(=O)Cn2c(=O)n(Cc3ccc(C(=O)NCc4ccc5c(c4)OCO5)cc3)c(=O)c3ccccc32)c1, the Potency was “inactive”. In the case of Cc1ccc([S+](=O)([O-])NC2CC(C)(C)CC(C)(C)C2)cc1, the Potency is reported as 2.13 µM (active). Cc1ccnc(NC(c2cccc(O)c2)c2ccc3ccc(C)nc3c2O)c1 (centres undefined) was tested, and the Potency was 9.52 µM (active). In the case of COc1cc(Cl)c(C)cc1NC(=O)CSc1ncc(S(=O)(=O)c2ccc(C(C)(C)C)cc2)c(=O)[nH]1, the Potency is reported as 0.425 µM (active). With CCOc1ccc(CCNC(=O)CCCn2nc(C)c3sc4ccccc4c3c2=O)cc1OCC the Potency was 2.68 µM (active). In the case of CCOC(C(=O)N(C)CCN(C)CCc1ccccc1)(c1ccccc1)c1ccccc1, the Potency is reported as 6.01 µM (active). In the case of Cc1ccccc1C(=O)Nc1sc2c(c1C(=O)O)CCC(C(C)(C)C)C2 (centres undefined), the Potency is reported as “inactive”. With CCOc1cc(C(=O)Nc2ccc(-c3nc4ncccc4o3)cc2C)cc(OCC)c1OCC the Potency was 7.56 µM (active). COc1ccc(NC(=O)c2cnc[nH]2)cc1S(=O)(=O)Nc1ccc(Br)cc1 was tested, and the Potency was 10.7 µM (active). In the case of COc1ccc(OCC(=O)Nc2cc(-c3nc4ccccc4s3)ccc2C)cc1, the Potency is reported as 0.379 µM (active). With Cc1nc2c3ccccc3nc(NNC(=O)CCC(=O)N3CCN(c4cccc(Cl)c4)CC3)n2n1 the Potency was 12 µM (active). For CCOC(=O)c1ccc(NC(=O)CSc2cc(-c3ccccc3)nc(C)n2)cc1, the Potency was 0.952 µM (active). In the case of C=CC(C)(O)CCC=C(C)CCC=C(C)C (centres undefined), the Potency is reported as 21.3 µM (active).

Source: PubChem BioAssay (NCATS)
Potency is the fitted concentration of half-maximal effect.
